The term inhibition denotes the change of the read-out against control, counted positive when it falls.

Screen size: about 320,000 compounds; about 1,300 (0.41%) were called active. Roughly 3% stayed inconclusive and do not appear here. No rule for the calls is given here. A selection follows. Entries with a potency or affinity are not part of this list.

The assay can be described thus: growth inhibition of non-replicating M. tuberculosis (AID 488890).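 Also: plate controls were DMSO cells for no effect and high antibiotic wells for full effect.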 The settings on record: Mycobacterium tuberculosis non-replicating, at 25 µM, stronger effect = higher value.
Consider `O=C(COc1ccccc1F)Nc1c2c(nn1-c1ccccc1)CS(=O)(=O)C2`, for which the inhibition amounted to 16.8%.
As for `Cc1ccc(OCC(O)Cn2c(N3CCOCC3)nc3c2c(=O)[nH]c(=O)n3C)cc1` (configuration not stated), the inhibition is 14.4%.
The figure for `COc1cccc(/C=N/N2CCN(c3ccccc3OC)CC2)c1` is 2.17%; for `CCCCC[C@@H]1C=C(C(=O)O)[C@H](c2ccc3c(c2)OCO3)N1S(=O)(=O)c1ccc(C)cc1` it is 27.2%; for `COC(=O)C1ON2OC(C(=O)OC)C(C(=O)OC)C2C1CC(C)=O` (configuration not stated) it is -1.62%.
With `Cc1ccc(-c2nnc(C)c(N3CCOCC3)n2)cc1`, the inhibition is 7.79%.
For `Cc1ccc(-c2nnc(C)c(N3CC(C)OC(C)C3)n2)cc1` (configuration not stated), the inhibition came to 2.5%.
`CCOC(=O)C1=C(N)OC2=C(C(=O)CC(C)(C)C2)C1c1ccc(C)s1` (configuration not stated): the inhibition stood at 64.3%.
Take `O=C(COC(=O)c1cccnc1Cl)NCCCc1ccccc1`: the inhibition was determined as 27.7%.
The same measure for `COc1ncccc1-c1nnn(-c2ccccc2Br)n1`: 3.8%; for `C#CCOc1ccc2c(c1)c(C(C)=O)c(C)n2Cc1ccccc1`: -5.53%.
On to `CCOC(=O)COc1ccc2c(c1)c(C(C)=O)c(C)n2-c1ccccc1`, for which the inhibition was determined as 19.1%.
`O=C(COc1ccc(F)cc1Br)NCc1ccccn1`: the inhibition came out at 28.1%.
For the compound `COc1ccc(S(=O)(=O)NCc2ccncc2)cc1NC(=O)c1ccc(Cl)cc1`, the inhibition was 5.22%.
Consider `Cc1oc2c(c(=O)c1C)C(=O)CC(c1ccccc1)C2` (configuration not stated), for which the inhibition is -6.93%.
The same measure for `Cc1c(C(=O)O)[nH]c2c1C(=O)CC(c1ccccc1)C2` (configuration not stated): 4.15%; for `Cc1cc(Cl)ccc1N1C(=O)CC(NNC(=O)c2cccnc2)C1=O` (configuration not stated): 5.86%.
Turning to `CCS(=O)(=O)N1CCC(NC(=O)C2CCCCC2)CC1`, the inhibition was -9.82%.
The same measure for `CCOC(=O)c1csc(NC(C)=O)n1`: -1.23%; for `Cc1onc(-c2ccccc2)c1-c1csc(COc2ccccc2)n1`: 33.1%.
On to `CC(=O)c1csc(COc2ccccc2)n1`, for which the inhibition is -0.92%.
The same measure for `CCOC(=O)c1csc(NC(=O)COc2ccc(Cl)cc2Cl)n1`: 80.3%; for `CCOC(=O)c1csc(-c2ccc(OC)c(OC)c2)n1`: 32.3%.
Regarding `CCC(=O)NNC(=O)c1cc(COc2cc(Cl)cc(Cl)c2)on1`, the inhibition came to 40%.
On to `CC(C)NC(=O)NNC(=O)c1cc(COc2cc(Cl)cc(Cl)c2)on1`, for which the inhibition was determined as 31.8%.
Take `CCOC(=O)c1csc(N)n1`: the inhibition is -4.96%.
For `COc1ccc(OC)c(Nc2nc(N)nc(CSc3nnc(N)s3)n2)c1`, the inhibition is -6.45%.
The same measure for `N#CC1(NC(=O)CSc2nnc(-c3ccccc3F)n2N)CCCCC1`: -6.24%; for `O=C(CCN1C(=O)C2CC=CCC2C1=O)NC1CCCCC1` (configuration not stated): -1.44%; for `COc1ccc(-c2cn(-c3ccc(Cl)cc3)c3[n+]2CCCCC3)cc1`: 10.6%.
The figure for `O=C(c1ccc(N2CC3CC(C2)c2cccc(=O)n2C3)c([N+](=O)[O-])c1)N1CCCC1` (configuration not stated) is -6.65%; for `O=C(C1=NN[C@@H]2C(=O)N(Cc3ccccc3)C(=O)[C@H]12)c1ccc(F)cc1` it is 5.43%.

The values are drawn from PubChem BioAssay AID488890 (Southern Research Specialized Biocontainment Screening …, 2010).
